From PubChem BioAssay come the findings set out here.

SMILES strings stand for the structures. For some assays here: Entries with a potency or affinity are not part of this list. Calls of active or inactive are those of the source.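 How the source made its calls, unless noted: active means calcium signal cut by more than 3 SD below the full-agonist control yet still positive, in both repeats and the earlier primary screen; inactive means the rest.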

The test system of assay [1] is TRPC4 beta (transient receptor potential cation channel C4), mouse. As to the kind of experiment: TRPC4 cation channel opening, retest – cell-based, Fluo4 calcium, HEK293 TRPC4beta/mu-opioid, duplicates, 10 µM, confirmation (AID 2426;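 active means fluorescence ratio normalized to control raised more than 50% in primary screen plus both repeat runs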;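 on activation: percent rise of integrated ratio over buffer wells lacking compound which define 0%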). As to conditions: Fluo4 calcium fluorescence, at 10 µM; hits give high values.
The subject of assay [2] is transient receptor potential cation channel C4 beta (TRPC4), mouse. As to the kind of experiment: TRPC4 cation channel opening, second retest – cell-based, second round, Fluo4, HEK293 TRPC4beta/mu-opioid, 1 µM, confirmation (AID 2461;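 active means primary screen active and over 50% activation in each of two duplicate runs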). As to conditions: Fluo4 calcium fluorescence, at 1 µM; hits give high values.
The subject of assay [3] is TRPC4 (transient receptor potential cation channel C4 beta), mouse. As to the kind of experiment: potentiation of DAMGO EC20 TRPC4 response – cell-based, second round, Fluo-4, HEK293 TRPC4beta/mu-opioid, 1 µM, confirmation (AID 2554;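 active means primary screen hit whose fluorescence ratio, in both repeats, exceeds the weak agonist control mean by 3 SD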). Conditions: DAMGO EC20, Fluo-4 calcium flux, at 1 µM; hits give high values. In general terms: Calcium assays in cells follow changes in intracellular calcium, usually with a dye or a luminescent sensor.

The test system of assay [4] is TRPC4 beta (transient receptor potential cation channel C4), mouse. As to the kind of experiment: potentiation of DAMGO EC20 TRPC4 response – cell-based, Fluo-4, HEK293 TRPC4beta/mu-opioid, confirmation (AID 2555;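 active means primary screen hit whose calcium fluorescence ratio, in both repeats, exceeds the weak agonist control mean by 3 SD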). Conditions: DAMGO EC20, Fluo-4 calcium flux, at 10 µM; hits give high values.
In assay [5] the target is Short transient receptor potential channel 4 (Mus musculus) (UniProt Q9QUQ5). As to the kind of experiment: blockers of DAMGO-evoked TRPC4 calcium flux – cell-based, Fluo4, HEK293 TRPC4beta/mu-opioid, confirmation (AID 2636). Conditions: at 10 µM; hits give high values.
Assay [6] shares this target. As to the kind of experiment: blockers of DAMGO-evoked TRPC4 calcium flux – cell-based, second round, Fluo4, HEK293 TRPC4beta/mu-opioid, 1 µM, confirmation (AID 2637;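 active means calcium signal ratio cut to more than 3 SD under the fully stimulated control mean yet still positive, in both repeats and the primary screen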). Conditions: at 1 µM; hits give high values.
Assay [7] shares this target. As to the kind of experiment: calcium entry via TRPC4 opening agents – cell-based, HEK293 TRPC4/mu-opioid, Fluo-4 calcium, dose response (AID 434937;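 active means primary screen activator hit with a dose response curve and TRPC4 channel activation at any tested dose; inactive means no activation, no dose response, or not a primary hit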).
For assay [8] the target is unchanged. As to the kind of experiment: block of DAMGO-driven TRPC4 calcium entry – cell-based, HEK293 TRPC4/mu-opioid, Fluo-4 calcium, dose response (AID 434942;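 active means primary screen inhibitor hit that blocks the TRPC4 channel at some tested dose, yielding a dose curve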).
Assay [9] deals with Short transient receptor potential channel 6 (Mus musculus) (UniProt Q61143). As to the kind of experiment: TRPC6 blockade by TRPC4 inhibitor hits – cell-based, HEK293, membrane potential dye, duplicate, selectivity assay for TRPC4 inhibitor project, confirmation (AID 434948;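 active means active in primary screen and both duplicates, each dropping signal beyond three positive-control SD with fluorescence still positive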). Conditions: HEK293 TRPC6, membrane potential dye fluorescence, at 10 µM, stimulated with maximal-effect acetylcholine; hits give high values.

Assay [10] shares this target. As to the kind of experiment: TRPC6 opening by TRPC4 activator hits – cell-based, HEK293, membrane potential dye, duplicate, selectivity assay for TRPC4 activator project, confirmation (AID 434950;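 active means membrane potential signal rise above negative control mean plus 3 SD in both duplicates, also active in the earlier TRPC4 screen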;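 on activation: 0% = buffer only wells and 100% = acetylcholine maximal-effect wells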). As to conditions: HEK293 TRPC6, membrane potential fluorescence, at 10 µM; activation: hits give high values; outcome: activation.
Assay [11] shares this target. As to the kind of experiment: positive modulators of mouse TRPC6 channel – HEK293 cells, membrane potential dye, duplicate, selectivity assay for TRPC4 potentiator project, confirmation (AID 434952;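 active means compound raising the membrane signal above positive-control mean plus 3 SD in both repeats, and a primary screen hit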). As to conditions: HEK293 TRPC6, membrane potential dye fluorescence, at 10 µM, maximal acetylcholine added after compound; hits give high values.
Assay [12] addresses Short transient receptor potential channel 4 (Mus musculus) (UniProt Q9QUQ5). As to the kind of experiment: calcium flux activators in TRPC4/5HT1a cells, counter-screen for TRPC4 activator project, cell-based, second counter screen, HEK293 TRPC4/5HT1a, Fluo-4 (AID 434977;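 active means calcium signal rise above buffer-control mean plus 5 SD in both duplicates, and also a hit in the primary screen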;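 on activation: plate controls were assay buffer for no effect and maximal serotonin response for full effect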). As to conditions: Fluo-4 calcium flux, at 10 µM; hits give high values.
Assay [13] in a line: serotonin-gated TRPC4 signal block – cell-based, second counter screen, HEK293 TRPC4/5HT1a, Fluo-4, counter-screen for TRPC4 inhibitor project, confirmation (AID 434978;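 active means primary screen active whose calcium signal fell more than 3 SD beyond the full-serotonin control mean in both duplicate plates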;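 further: serotonin given first at submaximal then at maximal dose after compound preincubation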). Conditions: Fluo-4 calcium flux, at 10 µM, serotonin added to trigger calcium flux; hits give high values. In general terms: Counterscreens check selectivity or assay interference.
Assay [14] concerns TRPC4 (mouse), co-expressed with 5HT1a in HEK293. As to the kind of experiment: enhancement of serotonin-evoked TRPC4 response – cell-based, second counter screen, HEK293 TRPC4/5HT1a, Fluo-4, counter-screen for TRPC4 potentiator project, confirmation (AID 434979;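 active means signal rise over 3 SD above mean of control wells given weak agonist, in both repeats and first screen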). As to conditions: Fluo-4 calcium flux, at 10 µM, serotonin added at its EC20 dose; hits give high values.
Assay [15] is described as follows: nonspecific calcium rise without TRPC4 – cell-based, HEK293 mu-opioid receptor line, counter-screen for TRPC4 activator project, confirmation (AID 449723;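 active means hit in primary screen, with calcium signal over 5 SD above buffer well mean in both duplicates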;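 further: counter screen cells carry the mu-opioid receptor alone and lack TRPC4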). Conditions: HEK293 mu-opioid cells, Fluo-4 calcium fluorescence, at 10 µM; hits give high values.
Assay [16] in a line: nonspecific potentiation of DAMGO calcium response – cell-based, HEK293 mu-opioid receptor line, counter-screen for TRPC4 allosteric potentiator project, confirmation (AID 449724;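 active means calcium signal rise more than 3 SD above the low-dose agonist control mean, in both duplicate plates and the primary screen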). Conditions: HEK293 mu-opioid receptor cells, Fluo-4 calcium flux, at 10 µM, compound added before EC20 DAMGO stimulus; hits give high values.
The target of assay [17] is Short transient receptor potential channel 4 (Mus musculus) (UniProt Q9QUQ5). As to the kind of experiment: potentiation of DAMGO-evoked TRPC4 calcium signal – cell-based, HEK293 TRPC4/mu-opioid, Fluo-4 calcium, EC20 DAMGO, dose response (AID 434941;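 active means earlier screen potentiator hit that boosts the TRPC4 ion channel at some dose, with a dose response; inactive means no potentiation, no dose response, or not a prior hit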;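 further: calcium entry triggered by an EC20 dose of DAMGO at the co-expressed mu-opioid receptor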).

Chain of Short transient receptor potential channel 6 (Mus musculus) (Q61143 whole entry, looked up): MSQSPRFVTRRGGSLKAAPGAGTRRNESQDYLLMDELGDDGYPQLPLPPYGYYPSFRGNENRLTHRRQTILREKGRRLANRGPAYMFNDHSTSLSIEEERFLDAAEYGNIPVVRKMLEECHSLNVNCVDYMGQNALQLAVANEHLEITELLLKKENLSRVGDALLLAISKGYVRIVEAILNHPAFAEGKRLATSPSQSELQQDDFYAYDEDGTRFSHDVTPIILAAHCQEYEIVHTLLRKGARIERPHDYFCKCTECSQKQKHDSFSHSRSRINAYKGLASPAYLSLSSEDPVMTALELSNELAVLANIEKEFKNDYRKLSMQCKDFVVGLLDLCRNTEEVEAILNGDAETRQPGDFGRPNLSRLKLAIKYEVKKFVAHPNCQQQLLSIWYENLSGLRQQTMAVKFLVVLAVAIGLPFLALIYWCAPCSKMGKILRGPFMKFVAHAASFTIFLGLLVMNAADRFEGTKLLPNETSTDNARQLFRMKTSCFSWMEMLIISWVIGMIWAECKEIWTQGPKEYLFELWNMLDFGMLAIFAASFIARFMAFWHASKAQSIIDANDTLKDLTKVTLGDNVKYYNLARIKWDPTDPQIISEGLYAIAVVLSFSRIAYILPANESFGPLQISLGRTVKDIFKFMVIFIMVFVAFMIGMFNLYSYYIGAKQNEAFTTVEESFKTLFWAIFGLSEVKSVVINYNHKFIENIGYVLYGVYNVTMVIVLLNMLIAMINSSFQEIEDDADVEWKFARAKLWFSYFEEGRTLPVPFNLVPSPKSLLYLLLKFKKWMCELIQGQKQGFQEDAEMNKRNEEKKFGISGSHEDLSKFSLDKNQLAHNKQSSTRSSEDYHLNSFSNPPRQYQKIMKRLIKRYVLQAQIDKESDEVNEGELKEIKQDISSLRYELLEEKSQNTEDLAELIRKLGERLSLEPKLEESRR
Chain of Short transient receptor potential channel 4 (Mus musculus) (Q9QUQ5 whole entry, looked up): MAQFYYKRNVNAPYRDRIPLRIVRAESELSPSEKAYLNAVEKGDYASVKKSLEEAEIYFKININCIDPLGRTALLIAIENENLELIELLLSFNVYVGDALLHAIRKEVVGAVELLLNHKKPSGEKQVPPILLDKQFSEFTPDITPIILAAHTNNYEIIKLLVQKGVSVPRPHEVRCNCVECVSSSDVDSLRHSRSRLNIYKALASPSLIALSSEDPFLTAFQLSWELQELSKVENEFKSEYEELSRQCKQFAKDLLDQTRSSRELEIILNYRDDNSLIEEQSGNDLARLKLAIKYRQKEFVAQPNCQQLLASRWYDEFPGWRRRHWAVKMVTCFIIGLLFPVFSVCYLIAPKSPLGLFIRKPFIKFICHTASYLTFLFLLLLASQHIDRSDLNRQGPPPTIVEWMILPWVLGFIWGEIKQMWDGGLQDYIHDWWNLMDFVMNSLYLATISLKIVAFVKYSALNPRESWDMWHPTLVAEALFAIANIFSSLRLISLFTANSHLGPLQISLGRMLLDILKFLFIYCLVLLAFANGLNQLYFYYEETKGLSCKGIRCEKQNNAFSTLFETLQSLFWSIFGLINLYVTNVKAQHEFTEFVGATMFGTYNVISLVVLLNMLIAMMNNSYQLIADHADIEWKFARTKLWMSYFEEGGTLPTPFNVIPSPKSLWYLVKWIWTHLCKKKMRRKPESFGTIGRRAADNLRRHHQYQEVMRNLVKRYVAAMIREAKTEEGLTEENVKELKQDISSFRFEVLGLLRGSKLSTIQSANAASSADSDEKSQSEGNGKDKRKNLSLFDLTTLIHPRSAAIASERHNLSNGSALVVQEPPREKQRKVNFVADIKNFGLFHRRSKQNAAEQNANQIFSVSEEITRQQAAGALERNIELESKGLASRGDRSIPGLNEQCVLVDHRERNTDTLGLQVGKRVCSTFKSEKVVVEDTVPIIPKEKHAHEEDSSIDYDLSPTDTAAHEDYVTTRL

In the case of `C1CCN(c2nc(N3CCCC3)nc(N3CCNCC3)n2)C1`, the outcome in assay [1], in assay [2], in assay [3], in [4], in [5] and in assay [6] was inactive. Also, the result in assay [7], in assay [8], in assay [9], in [10], in assay [11] and in assay [12] was inactive. For the same compound, the outcome in [13], in assay [15] and in assay [16] was inactive. For the same compound, the potentiation in assay [14] is 18.4% (active).

Take `Nc1c(C(=O)c2ccccc2)sc2nsc(SCCN3CCCC3)c12`: the activation was 89% (active) in [1], 410% (active) in assay [10], 93% (active) in assay [12] and 84.3% (active) in assay [15]. The outcome in assay [2], in assay [3], in [4], in assay [5], in assay [6] and in [17] was inactive. The outcome in assay [8], in assay [9], in [11], in [13], in assay [14] and in [16] was inactive.

As to `Cc1cc(-c2ccc(C)c(S(=O)(=O)N3CCN(C(=O)c4ccco4)CC3)c2)on1`, the result in assay [1], in assay [2], in assay [3], in assay [5], in [6] and in assay [7] was inactive. Further, the result in assay [8], in [9], in [10], in assay [11], in assay [12] and in [13] was inactive. The result in assay [15] and in [16] was inactive. The results for the potentiation in assay [4] and in assay [14] were 46% (active) and 54.2% (active), respectively.

`COc1ccc(-c2nc(CSCC(=O)NC3CCN(Cc4ccccc4)CC3)c(C)o2)cc1OC`: the results for the activation in assay [1], in assay [10] and in assay [12] were 107% (active), 99.5% (active) and 23.1% (active), respectively. Also, the result in assay [2], in assay [3], in [4], in assay [5], in assay [6] and in assay [17] was inactive. In addition, the result in assay [8], in assay [9], in [11], in assay [13], in assay [14] and in assay [15] was inactive. Besides, the outcome in [16] was inactive.

Regarding `Cc1cc2oc(C(=O)N(Cc3ccccc3)C3CCS(=O)(=O)C3)cc(=O)c2cc1Cl` (stereo not drawn), the outcome in [1], in [2], in assay [3], in assay [5], in assay [6] and in assay [7] was inactive. Also, the result in assay [8], in [9], in [10], in assay [11], in [12] and in assay [13] was inactive. The result in assay [15] and in assay [16] was inactive. The results for the potentiation in assay [4] and in [14] were 47% (active) and 68.1% (active), respectively.

As for `Cc1cccc(/C=N/NC(=O)c2cccc(Cl)c2)n1`, the result in assay [1], in [2], in assay [3], in [5], in assay [6] and in assay [7] was inactive. Further, the result in [8], in [9], in [10], in [11], in assay [12] and in assay [13] was inactive. The result in assay [15] and in assay [16] was inactive. For the same compound, the values for the potentiation in [4] and in assay [14] were 79% (active) and 83.4% (active), respectively.

As to `CCCC1(c2ccccc2)NC(=O)N(CC(=O)c2[nH]c(C)c(C(=O)OCC)c2C)C1=O` (stereo not drawn), the result in assay [1], in [2], in assay [3], in assay [5], in [6] and in [7] was inactive. Besides, the outcome in [8], in assay [9], in assay [10], in [11], in [12] and in assay [13] was inactive. Moreover, the outcome in assay [15] and in assay [16] was inactive. For the same compound, the values for the potentiation in assay [4] and in [14] were 18% (active) and 35.6% (active), respectively.

As to `O=C(c1cccc([N+](=O)[O-])c1)N1CCCC(C(=O)N2CCCCCC2)C1` (stereo not drawn), the result in assay [1], in [2], in assay [3], in [4], in assay [5] and in assay [6] was inactive. Also, the result in assay [7], in [8], in assay [9], in assay [10], in assay [11] and in assay [12] was inactive. In addition, the result in assay [13], in assay [14], in assay [15] and in assay [16] was inactive.
